Experimental data reported in PubChem BioAssay AID1159580 (chemical genetic matrix, 2015).
Values joined by “and” are separate entries in the source; they are usually repeats but may differ in a detail not shown here. Equal values may be shown once. The campaign covered roughly 5,500 compounds. About 2,000 (36%) were called active. Inconclusive results (about 18%) are left out. Rule as the data show it: active = normalized growth mostly below about 0.91 (no sharp cut-off); inconclusive = no clear call, values can overlap the other calls; inactive = mostly above about 0.92. The list shows a part of the results.

Assay: chemical genetic growth profiling, strain panel (AID 1159580);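 also: tested at 20 µM; growth read once vehicle control cultures reached saturation at 30 °C; 1 = growth at the plate median or of vehicle wells; lower values mean less growth of the strain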
Conditions: S. cerevisiae deletion strains, growth OD

Measured: normalized growth

CNCCCC12CCC(c3ccccc31)c1ccccc12
inactive: locus YAL013W, strain DEP1, hits give low values 0.974 and 1.01 | locus YAL021C, strain ccr4, hits give low values 0.931 | locus YAL030W, strain snc1, hits give low values 0.999 | locus YAL040C, strain CLN3, hits give low values 1 | locus YBL061C, strain skt5, hits give low values 0.979 | locus YBR009C, strain hhf1, hits give low values 0.992 | locus YBR021W, strain FUR4, hits give low values 0.948 | locus YBR023C, strain chs3, hits give low values 0.957 | locus YBR171W, strain sec66, hits give low values 0.99 | locus YBR229C, strain ROT2, hits give low values 0.974 | locus YBR231C, strain swc5, hits give low values 0.956 | locus YBR279W, strain paf1, hits give low values 0.971 | locus YCL011C, strain gbp2, hits give low values 0.963 | locus YCL016C, strain dcc1, hits give low values 0.976 | locus YCL029C, strain bik1, hits give low values 0.994 | locus YCL061C, strain MRC1 (second series), hits give low values 0.999 | locus YCL069W, strain vba3, hits give low values 1.01 | locus YCR088W, strain abp1, hits give low values 0.998 | locus YDL005C, strain med2, hits give low values 0.972 | locus YDL035C, strain GPR1, hits give low values 0.998 | locus YDL040C, strain nat1, hits give low values 0.989 | locus YDL074C, strain BRE1, hits give low values 0.97 | locus YDL101C, strain DUN1, hits give low values 0.981 | locus YDL134C, strain PPH21, hits give low values 0.984 | locus YDL185W, strain tfp1, hits give low values 0.978 | locus YDL192W, strain arf1, hits give low values 0.991 | locus YDR001C, strain nth1, hits give low values 0.975 | locus YDR069C, strain doa4, hits give low values 0.918 | locus YDR101C, strain arx1, hits give low values 1.01 | locus YDR137W, strain rgp1, hits give low values 1.02 | locus YDR159W, strain sac3, hits give low values 0.95 | locus YDR162C, strain NBP2, hits give low values 0.996 | locus YDR195W, strain ref2 1.03 | locus YDR297W, strain sur2, hits give low values 0.975 | locus YDR318W, strain mcm21, hits give low values 0.973 | locus YDR334W, strain swr1, hits give low values 0.995 | locus YDR335W, strain msn5, hits give low values 0.982 | locus YDR363W, strain ESC2, hits give low values 1.01 | locus YDR388W, hits give low values 0.983 | locus YDR392W, strain spt3, hits give low values 0.999 | locus YDR502C, strain sam2, hits give low values 0.976 | locus YEL003W, strain gim4, hits give low values 0.978 | locus YEL037C, strain rad23, hits give low values 0.997 | locus YEL061C, strain CIN8 (second series), hits give low values 0.975 | locus YEL061C, strain CIN8, hits give low values 1.01 | locus YER002W, strain NOP16, hits give low values 1 | locus YER015W, strain faa2, hits give low values 0.978 | locus YER016W, strain bim1, hits give low values 0.996 | locus YER110C, hits give low values 0.989 | locus YER111C, strain swi4, hits give low values 0.995 | locus YER155C, strain BEM2 (second series), hits give low values 0.977 | locus YER155C, strain BEM2, hits give low values 1.01 | locus YER167W, strain BCK2, hits give low values 0.989 | locus YFR010W, strain ubp6, hits give low values 0.982 | locus YGL078C, strain dbp3, hits give low values 0.99 | locus YGL086W, strain mad1, hits give low values 0.969 | locus YGL167C, strain pmr1, hits give low values 1 | locus YGL173C, strain kem1, hits give low values 0.993 | locus YGL227W, strain vid30, hits give low values 1 | locus YGL240W, strain doc1, hits give low values 0.989 | locus YGL248W, strain PDE1, hits give low values 0.964 | locus YGL253W, strain hxk2, hits give low values 0.988 | locus YGR135W, strain pre9, hits give low values 0.94 | locus YGR229C, strain SMI1, hits give low values 0.941 and 0.953 | locus YGR252W, strain gcn5, hits give low values 0.841 | locus YHR013C, strain ard1, hits give low values 0.976 | locus YHR027C, strain rpn1, hits give low values 0.96 | locus YHR030C, strain SLT2, hits give low values 0.997 and 1.01 | locus YHR079C, strain IRE1 (second series), hits give low values 0.997 | locus YHR079C, strain IRE1, hits give low values 1.01 | locus YHR094C, strain hxt1, hits give low values 0.997 | locus YHR129C, strain ARP1, hits give low values 0.995 | locus YHR142W, strain chs7, hits give low values 0.91 | locus YHR200W, strain rpn10, hits give low values 0.991 | locus YIL066C, strain RNR3, hits give low values 0.992 | locus YIL073C, strain SPO22, hits give low values 0.918 | locus YIL125W, strain kgd1, hits give low values 0.981 | locus YIR030C, strain dcg1, hits give low values 0.99 | locus YJL092W, strain hpr5, hits give low values 0.971 | locus YJL095W, strain BCK1 (second series), hits give low values 0.973 | locus YJL095W, strain BCK1, hits give low values 0.941 and 0.998 | locus YJL115W, strain asf1, hits give low values 0.97 | locus YJL129C, strain trk1, hits give low values 1.01 | locus YJL134W, strain LCB3, hits give low values 0.982 | locus YJL154C, strain vps35, hits give low values 0.975 | locus YJL164C, strain tpk1, hits give low values 0.989 | locus YJL166W, strain qcr8, hits give low values 0.958 | locus YJL168C, strain set2, hits give low values 0.998 | locus YJL187C, strain SWE1 (second series), hits give low values 0.979 | locus YJL187C, strain SWE1, hits give low values 0.973 | locus YJR043C, strain POL32, hits give low values 1.01 | locus YJR066W, strain TOR1, hits give low values 0.949
active: locus YAL026C, strain drs2, hits give low values 0.768
